In PubChem BioAssay AID1159580 (chemical genetic matrix, 2015):
“And” between values parts separate entries of the source, which are not always exact repeats. Equal entries are not always repeated. Hit rate of the full screen: of about 5,500 compounds, about 2,000 (36%) were called active. About 18% were inconclusive and are not listed. Cut-off read from the data, not from the text of the source: active = normalized growth mostly below about 0.91 (no sharp cut-off); inconclusive = no clear call, values can overlap the other calls; inactive = mostly above about 0.92. Some of the results follow.

Assay: chemical genetic growth profiling, strain panel (AID 1159580);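 note: tested at 20 µM; growth read once vehicle control cultures reached saturation at 30 °C; 1 = growth at the plate median or of vehicle wells; lower values mean less growth of the strain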
Conditions: S. cerevisiae deletion strains, growth OD

Measured: normalized growth

c1cncc(C2CCCCN2)c1 (configuration not stated)
inactive: locus YAL021C, strain ccr4, stronger effect = lower value 0.986 | locus YAL026C, strain drs2, stronger effect = lower value 0.999 | locus YAL030W, strain snc1, stronger effect = lower value 1 | locus YBL061C, strain skt5, stronger effect = lower value 0.995 | locus YBR009C, strain hhf1, stronger effect = lower value 0.995 | locus YBR021W, strain FUR4, stronger effect = lower value 1.02 | locus YBR023C, strain chs3, stronger effect = lower value 0.998 | locus YBR171W, strain sec66, stronger effect = lower value 0.985 | locus YBR229C, strain ROT2, stronger effect = lower value 1.02 | locus YBR231C, strain swc5, stronger effect = lower value 0.991 | locus YBR279W, strain paf1, stronger effect = lower value 0.99 | locus YCL011C, strain gbp2, stronger effect = lower value 0.997 | locus YCL016C, strain dcc1, stronger effect = lower value 0.996 | locus YCL029C, strain bik1, stronger effect = lower value 0.982 | locus YCL061C, strain MRC1, stronger effect = lower value 0.988 | locus YCL069W, strain vba3, stronger effect = lower value 0.993 | locus YCR088W, strain abp1, stronger effect = lower value 0.993 | locus YDL005C, strain med2, stronger effect = lower value 0.997 | locus YDL035C, strain GPR1, stronger effect = lower value 1.04 | locus YDL040C, strain nat1, stronger effect = lower value 0.992 | locus YDL074C, strain BRE1, stronger effect = lower value 1.01 | locus YDL101C, strain DUN1, stronger effect = lower value 1.01 | locus YDL185W, strain tfp1, stronger effect = lower value 1 | locus YDL192W, strain arf1, stronger effect = lower value 0.998 | locus YDR001C, strain nth1, stronger effect = lower value 0.991 | locus YDR069C, strain doa4, stronger effect = lower value 0.988 | locus YDR101C, strain arx1, stronger effect = lower value 0.971 | locus YDR137W, strain rgp1, stronger effect = lower value 0.996 | locus YDR159W, strain sac3, stronger effect = lower value 0.979 | locus YDR162C, strain NBP2, stronger effect = lower value 1 | locus YDR195W, strain ref2 0.98 | locus YDR297W, strain sur2, stronger effect = lower value 0.986 | locus YDR318W, strain mcm21, stronger effect = lower value 1.01 | locus YDR334W, strain swr1, stronger effect = lower value 0.99 | locus YDR335W, strain msn5, stronger effect = lower value 0.994 | locus YDR388W, stronger effect = lower value 0.996 | locus YDR392W, strain spt3, stronger effect = lower value 0.99 | locus YDR502C, strain sam2, stronger effect = lower value 0.995 | locus YEL003W, strain gim4, stronger effect = lower value 1.01 | locus YEL037C, strain rad23, stronger effect = lower value 0.999 | locus YEL061C, strain CIN8 (second series), stronger effect = lower value 0.992 | locus YEL061C, strain CIN8, stronger effect = lower value 0.999 | locus YER015W, strain faa2, stronger effect = lower value 0.997 | locus YER016W, strain bim1, stronger effect = lower value 0.995 | locus YER110C, stronger effect = lower value 0.98 | locus YER111C, strain swi4, stronger effect = lower value 0.989 | locus YER155C, strain BEM2 (second series), stronger effect = lower value 0.996 | locus YER155C, strain BEM2, stronger effect = lower value 1.01 | locus YER167W, strain BCK2, stronger effect = lower value 0.993 | locus YFR010W, strain ubp6, stronger effect = lower value 0.989 | locus YGL078C, strain dbp3, stronger effect = lower value 1 | locus YGL086W, strain mad1, stronger effect = lower value 0.978 | locus YGL167C, strain pmr1, stronger effect = lower value 0.989 | locus YGL173C, strain kem1, stronger effect = lower value 0.984 | locus YGL227W, strain vid30, stronger effect = lower value 0.983 | locus YGL240W, strain doc1, stronger effect = lower value 0.981 | locus YGL248W, strain PDE1, stronger effect = lower value 1.03 | locus YGL253W, strain hxk2, stronger effect = lower value 0.986 | locus YGR078C, strain PAC10, stronger effect = lower value 1.01 | locus YGR135W, strain pre9, stronger effect = lower value 0.999 | locus YGR252W, strain gcn5, stronger effect = lower value 0.969 | locus YHR013C, strain ard1, stronger effect = lower value 1 | locus YHR027C, strain rpn1, stronger effect = lower value 0.985 | locus YHR030C, strain SLT2, stronger effect = lower value 1.01 and 1.02 | locus YHR079C, strain IRE1 (second series), stronger effect = lower value 0.998 | locus YHR079C, strain IRE1, stronger effect = lower value 1 | locus YHR094C, strain hxt1, stronger effect = lower value 0.996 | locus YHR129C, strain ARP1, stronger effect = lower value 1 | locus YHR142W, strain chs7, stronger effect = lower value 0.985 | locus YHR200W, strain rpn10, stronger effect = lower value 0.999 | locus YIL066C, strain RNR3, stronger effect = lower value 1.01 | locus YIL073C, strain SPO22, stronger effect = lower value 0.996 | locus YIL125W, strain kgd1, stronger effect = lower value 0.986 | locus YIR030C, strain dcg1, stronger effect = lower value 0.988 | locus YJL092W, strain hpr5, stronger effect = lower value 0.995 | locus YJL095W, strain BCK1 (second series), stronger effect = lower value 1.01 | locus YJL095W, strain BCK1, stronger effect = lower value 1.05 and 0.994 | locus YJL115W, strain asf1, stronger effect = lower value 0.986 | locus YJL129C, strain trk1, stronger effect = lower value 0.999 | locus YJL134W, strain LCB3, stronger effect = lower value 1.01 | locus YJL154C, strain vps35, stronger effect = lower value 0.991 | locus YJL164C, strain tpk1, stronger effect = lower value 0.998 | locus YJL166W, strain qcr8, stronger effect = lower value 0.993 | locus YJL168C, strain set2, stronger effect = lower value 0.995 | locus YJL187C, strain SWE1 (second series), stronger effect = lower value 1.03 | locus YJL187C, strain SWE1, stronger effect = lower value 1.01 | locus YJR043C, strain POL32, stronger effect = lower value 1.02
